Measurements published in PubChem BioAssay (NCI).
Where “and” joins values, the source holds several entries; their conditions need not be identical. Identical values can stand only once. This is part of a sample that, as a whole, favours compounds with a hit. Of some 83,000 tested, about 20% had one in any assay.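 Note: values are percent growth. 100 is the growth of untreated cells, values between 100 and 0 indicate rising inhibition; between -100 and 0 indicates cell death.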 Calls of active or inactive are those of the source. How the source made its calls: active means growth percent below 10; inactive means the rest.

What was measured:
Test in all cases: NCI-60 one-dose screen, 48 h (100 = growth as untreated, 0 = no growth, -100 = all killed)
SK-MEL-2 melanoma = conditions: 10 µM
EKVX NSCLC = conditions: 10 µM
SN12C renal = conditions: 10 µM
TK-10 renal = system: TK-10 renal
ACHN renal = conditions: 10 µM
CAKI-1 renal = conditions: 10 µM
A498 renal = conditions: 10 µM
CCRF-CEM leukemia = conditions: 10 µM
MOLT-4 leukemia = conditions: 10 µM
UO-31 renal = conditions: 10 µM

Measured: growth

COC(=O)c1[nH]c(=O)c(C#N)c(C(=O)OC)c1C(=O)c1ccccc1
inactive: SK-MEL-2 melanoma 114% | EKVX NSCLC 91.4% | SN12C renal 95% | TK-10 renal; 10 µM unless noted 143% | ACHN renal 98.1% | CAKI-1 renal 90% | A498 renal 113% | CCRF-CEM leukemia 105% | MOLT-4 leukemia 104%

CCN=c1cc2sc3cc(NCC)c(C)cc3nc-2cc1C
inactive: SK-MEL-2 melanoma 26.5% | UO-31 renal 40.5% | ACHN renal 53% | A498 renal 47.7% | CCRF-CEM leukemia 14%
active: EKVX NSCLC -7.52% | SN12C renal -83.1% | CAKI-1 renal -56% | MOLT-4 leukemia 8.77%

CCCCOC(=O)c1ccc(C(C)C)cc1
inactive: SK-MEL-2 melanoma 99.7% | EKVX NSCLC 91.7% | SN12C renal 102% | UO-31 renal 91.7% | ACHN renal 104% | CAKI-1 renal 96.7% | A498 renal 87% | CCRF-CEM leukemia 112%

CCCCNC(=O)C(=O)NCCCC
inactive: SK-MEL-2 melanoma 123% | EKVX NSCLC 95.5% | SN12C renal 98.8% | TK-10 renal; 10 µM unless noted 96.4% | ACHN renal 110% | CAKI-1 renal 91.8% | A498 renal 114% | CCRF-CEM leukemia 101%

O=S(=O)(O)c1ccc(O)c2ccccc12
inactive: SK-MEL-2 melanoma 97.2% | EKVX NSCLC 88.9% | SN12C renal 103% | UO-31 renal 77.7% | ACHN renal 100% | CAKI-1 renal 68.5% | A498 renal 112% | CCRF-CEM leukemia 99.4% | MOLT-4 leukemia 95.4%

CC(=O)c1cc2c(cc1F)C(C)(C)CCC2(C)C
inactive: SK-MEL-2 melanoma 104% | EKVX NSCLC 111% | SN12C renal 98.5% | UO-31 renal 80% | TK-10 renal; 10 µM unless noted 109% | CAKI-1 renal 112% | A498 renal 92.6% | CCRF-CEM leukemia 120% | MOLT-4 leukemia 89.1%

CC(=O)c1sc2c(c1OC(=O)c1ccc(Cl)cc1Cl)c(=O)n(-c1ccccc1)c(=S)n2-c1ccccc1
active: SK-MEL-2 melanoma -43.9% | TK-10 renal; 10 µM -9.03% | TK-10 renal; 100 µM 2.01% and -66.5% | ACHN renal -18.2% | A498 renal -41.9% | CCRF-CEM leukemia -24.2% | MOLT-4 leukemia -11.4%
inactive: EKVX NSCLC 51.4% | SN12C renal 13.4% | CAKI-1 renal 13.5%

CC(O)COc1ccc(-c2ccccc2)cc1 (configuration not stated)
inactive: SK-MEL-2 melanoma 108% | EKVX NSCLC 93.6% | SN12C renal 101% | TK-10 renal; 10 µM unless noted 106% | ACHN renal 103% | CAKI-1 renal 91.9% | A498 renal 78.7% | CCRF-CEM leukemia 95.4% | MOLT-4 leukemia 121%

COC(=O)c1cccc(Br)c1
inactive: SK-MEL-2 melanoma 110% | EKVX NSCLC 87.1% | SN12C renal 104% | UO-31 renal 101% | TK-10 renal; 10 µM unless noted 106% | CAKI-1 renal 102% | A498 renal 86.3% | CCRF-CEM leukemia 98.2% | MOLT-4 leukemia 111%

O=c1cc2oc3cc(O)c(O)cc3c(-c3ccccc3O)c-2cc1O
inactive: SK-MEL-2 melanoma 110% | EKVX NSCLC 84% | SN12C renal 66.4% | UO-31 renal 34.9% | TK-10 renal; 10 µM unless noted 108% | A498 renal 48% | CCRF-CEM leukemia 11% | MOLT-4 leukemia 63.8%

CCOc1ccc(Br)cc1/C=N\N=C\c1cc(Br)ccc1OCC
inactive: SK-MEL-2 melanoma 109% | EKVX NSCLC 107% | SN12C renal 102% | UO-31 renal 88.8% | TK-10 renal; 10 µM unless noted 111% | CAKI-1 renal 90.8% | A498 renal 141% | MOLT-4 leukemia 102%
active: CCRF-CEM leukemia -3.92%

Cc1cc(C)cc(NCCC#N)c1
inactive: SK-MEL-2 melanoma 98.3% | EKVX NSCLC 103% | SN12C renal 110% | UO-31 renal 96.5% | TK-10 renal; 10 µM unless noted 129% | CAKI-1 renal 107% | A498 renal 111% | CCRF-CEM leukemia 96.8% | MOLT-4 leukemia 91.4%

NC(=S)N/N=C/c1ccc(N)cc1
inactive: SK-MEL-2 melanoma 104% | EKVX NSCLC 101% | SN12C renal 108% | UO-31 renal 91.6% | ACHN renal 108% | CAKI-1 renal 101% | A498 renal 91.2% | CCRF-CEM leukemia 87.2% | MOLT-4 leukemia 77.7%

Cc1ccc(C)n1-c1ccsc1C(=O)NNC(=O)CCl
inactive: SK-MEL-2 melanoma 91.2% | EKVX NSCLC 81.2% | SN12C renal 92.2% | TK-10 renal; 10 µM unless noted 105% | ACHN renal 98.5% | CAKI-1 renal 84.8% | A498 renal 104% | CCRF-CEM leukemia 61%

CCCCCCCCCCCCCCCCC1CC(=O)OC1=O (configuration not stated)
inactive: SK-MEL-2 melanoma 113% | EKVX NSCLC 96.9% | SN12C renal 101% | UO-31 renal 93.5% | TK-10 renal; 10 µM unless noted 107% | CAKI-1 renal 97.9% | CCRF-CEM leukemia 96.5% | MOLT-4 leukemia 118%

CCC(O)CC(CC)CO (configuration not stated)
inactive: SK-MEL-2 melanoma 134% | EKVX NSCLC 93.7% | SN12C renal 111% | UO-31 renal 94.6% | TK-10 renal; 10 µM unless noted 111% | CAKI-1 renal 96.6% | A498 renal 99.2% | CCRF-CEM leukemia 96.2% | MOLT-4 leukemia 102%

CC1(O)CCCCC1O (configuration not stated)
inactive: SK-MEL-2 melanoma 91.8% | EKVX NSCLC 114% | SN12C renal 95.1% | UO-31 renal 79.3% | TK-10 renal; 10 µM unless noted 125% | CAKI-1 renal 102% | CCRF-CEM leukemia 107% | MOLT-4 leukemia 103%

CCC(C)(O)c1ccc(C)cc1 (configuration not stated)
inactive: SK-MEL-2 melanoma 98% | EKVX NSCLC 109% | SN12C renal 102% | UO-31 renal 91.4% | TK-10 renal; 10 µM unless noted 99.6% | CAKI-1 renal 104% | A498 renal 96.9% | CCRF-CEM leukemia 99.3% | MOLT-4 leukemia 95.6%

COC(=O)c1ccc(C(C)C)cc1
inactive: SK-MEL-2 melanoma 116% | EKVX NSCLC 92.3% | SN12C renal 99.1% | UO-31 renal 97.4% | ACHN renal 101% | CAKI-1 renal 96.8% | A498 renal 129% | CCRF-CEM leukemia 83.9% | MOLT-4 leukemia 101%

CCOC(=O)CSc1c([N+](=O)[O-])ncn1C
inactive: SK-MEL-2 melanoma 95.4% | EKVX NSCLC 95.6% | SN12C renal 102% | UO-31 renal 89.8% | TK-10 renal; 10 µM unless noted 94.2% | A498 renal 114% | CCRF-CEM leukemia 94.8% | MOLT-4 leukemia 94.8%

Cc1ccccc1N=C(c1ccccc1)C1C(=O)c2ccccc2C1=O
active: A498 renal -13.7%
inactive: SK-MEL-2 melanoma 59.9% | EKVX NSCLC 88.9% | SN12C renal 90.9% | UO-31 renal 82.5% | ACHN renal 88.3% | CAKI-1 renal 84.6% | CCRF-CEM leukemia 65.1% | MOLT-4 leukemia 56.4%

OCC(O)C(O)C(O)C(O)/C=N/O (configuration not stated)
inactive: SK-MEL-2 melanoma 107% | EKVX NSCLC 105% | SN12C renal 106% | UO-31 renal 98.4% | ACHN renal 112% | CAKI-1 renal 104% | A498 renal 102% | CCRF-CEM leukemia 81.6% | MOLT-4 leukemia 82.7%

COCCOC(=O)c1ccc(C(C)C)cc1
inactive: SK-MEL-2 melanoma 96.9% | EKVX NSCLC 100% | SN12C renal 103% | UO-31 renal 94.5% | ACHN renal 107% | CAKI-1 renal 99.4% | A498 renal 92.8% | CCRF-CEM leukemia 90.6% | MOLT-4 leukemia 88.2%

CC(=O)OCC1OC(OC2=C(CC=C(C)C)C(=O)c3ccccc3C2=O)C(OC(C)=O)C(OC(C)=O)C1OC(C)=O (configuration not stated)
active: CCRF-CEM leukemia -25.8% | MOLT-4 leukemia -26.7%
inactive: SK-MEL-2 melanoma 58.7% | EKVX NSCLC 15.6% | SN12C renal 52% | UO-31 renal 38.6% | TK-10 renal; 10 µM unless noted 87.4% | CAKI-1 renal 68.5% | A498 renal 22.6%

CCC(C)(C)C1CCC(O)CC1 (configuration not stated)
inactive: SK-MEL-2 melanoma 103% | EKVX NSCLC 94.9% | SN12C renal 98.7% | TK-10 renal; 10 µM unless noted 98.7% | ACHN renal 97.7% | CAKI-1 renal 115% | A498 renal 97.8% | CCRF-CEM leukemia 93.5%

CCCC1(c2ccccc2)NC(=O)NC1=O (configuration not stated)
inactive: SK-MEL-2 melanoma 103% | EKVX NSCLC 118% | SN12C renal 104% | TK-10 renal; 10 µM unless noted 95.2% | ACHN renal 103% | CAKI-1 renal 116% | A498 renal 121% | CCRF-CEM leukemia 99.7% | MOLT-4 leukemia 123%

CC1=CC(=O)c2ccccc2C1=O
inactive: SK-MEL-2 melanoma 110% | EKVX NSCLC 114% | SN12C renal 99.3% | UO-31 renal 70% | TK-10 renal; 10 µM unless noted 124% | CAKI-1 renal 97.5% | A498 renal 103% | MOLT-4 leukemia 114%

CC(=O)OCCC(C)CCC=C(C)C (configuration not stated)
inactive: SK-MEL-2 melanoma 98.1% | EKVX NSCLC 100% | SN12C renal 101% | UO-31 renal 88% | TK-10 renal; 10 µM unless noted 106% | CAKI-1 renal 103% | A498 renal 100% | CCRF-CEM leukemia 104% | MOLT-4 leukemia 114%

OCCN1CCOCC1
inactive: SK-MEL-2 melanoma 107% | EKVX NSCLC 116% | SN12C renal 97.5% | TK-10 renal; 10 µM unless noted 106% | ACHN renal 101% | CAKI-1 renal 132% | A498 renal 106% | CCRF-CEM leukemia 108%

COC(=O)C(O)c1ccccc1 (configuration not stated)
inactive: SK-MEL-2 melanoma 103% | EKVX NSCLC 119% | SN12C renal 97% | TK-10 renal; 10 µM unless noted 106% | ACHN renal 100% | CAKI-1 renal 114% | A498 renal 132% | CCRF-CEM leukemia 98.1% | MOLT-4 leukemia 105%

CCCCCCCCCCCCCC(=O)Oc1ccc[nH]c1=O
inactive: SK-MEL-2 melanoma 115% | EKVX NSCLC 83.4% | SN12C renal 98.1% | TK-10 renal; 10 µM unless noted 84.2% | ACHN renal 110% | CAKI-1 renal 84.5% | A498 renal 94.5% | CCRF-CEM leukemia 75.5% | MOLT-4 leukemia 98.6%

Cc1cc2nc(CC(=O)c3cccc([N+](=O)[O-])c3)c(=O)[nH]c2cc1C
inactive: SK-MEL-2 melanoma 95.4% | EKVX NSCLC 59.9% | SN12C renal 86.5% | TK-10 renal; 10 µM unless noted 115% | ACHN renal 87.3% | CAKI-1 renal 76.5% | A498 renal 127% | CCRF-CEM leukemia 76.3% | MOLT-4 leukemia 83.4%

C=CCc1cc(C(C)=O)cc(OC)c1O
inactive: SK-MEL-2 melanoma 130% | EKVX NSCLC 100% | SN12C renal 105% | TK-10 renal; 10 µM unless noted 102% | ACHN renal 121% | CAKI-1 renal 98.2% | A498 renal 100% | CCRF-CEM leukemia 106% | MOLT-4 leukemia 98%

CS(=O)CC1=NC(=N)N=C1CS(C)=O (configuration not stated)
inactive: SK-MEL-2 melanoma 115% | EKVX NSCLC 98.7% | SN12C renal 101% | TK-10 renal; 10 µM unless noted 101% | ACHN renal 107% | CAKI-1 renal 92.9% | A498 renal 104% | CCRF-CEM leukemia 108% | MOLT-4 leukemia 107%
